From PubChem
CHX counter – affects cycloheximide protein synthesis inhibition readout, counter-screen. cell reporter, cycloheximide protein synthesis inhibition counterscreen. max response, %. 12% of 300,000 active; in the data active = max response mostly above about 13%, no sharp cut-off; inactive = mostly below about 14%; note: read at 38.3 µM for the half of the compounds with a filed dose
LmPK inhibitor – LmPK (Leishmania mexicana) enzyme inhibition; Q27686; AID 1721; 0.37% of 290,000 active; purified LmPK, Kinase-Glo ATP luminescence, 1 h; Potency, µM (series often up to 57.5 µM), most hits filed as inhibitors
Target sequence (Q27686 whole entry, looked up): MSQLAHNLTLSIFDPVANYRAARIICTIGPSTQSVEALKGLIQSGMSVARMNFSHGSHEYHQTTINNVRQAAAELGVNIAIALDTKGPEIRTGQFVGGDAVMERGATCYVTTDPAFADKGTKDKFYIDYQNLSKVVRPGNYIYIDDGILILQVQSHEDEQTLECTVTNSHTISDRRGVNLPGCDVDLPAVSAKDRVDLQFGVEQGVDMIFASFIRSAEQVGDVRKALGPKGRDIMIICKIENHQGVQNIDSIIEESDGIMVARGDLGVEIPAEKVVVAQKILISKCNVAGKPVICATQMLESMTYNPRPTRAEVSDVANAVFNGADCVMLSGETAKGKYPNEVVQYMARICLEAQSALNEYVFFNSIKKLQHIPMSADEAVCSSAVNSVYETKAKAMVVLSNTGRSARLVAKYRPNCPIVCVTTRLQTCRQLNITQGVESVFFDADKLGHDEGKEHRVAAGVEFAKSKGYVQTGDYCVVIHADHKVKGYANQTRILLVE
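0.1 nM LmPK, 0.5 mM PEP, 0.1 mM ADP; 50 mM imidazole pH 7.2, 7 mM MgCl2, 50 mM KCl; 1 h RT. Kinase-Glo luminescence readout, normalized to no-enzyme (full inhibition) and uninhibited wells.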
Pf growth 48h – inhibits P. falciparum growth in the first generation, 48 h; Potency, µM (top dose mostly 28.7 µM), most hits filed as inhibitors; 5.9% of 310,000 active; P. falciparum luciferase growth in erythrocytes, 48 h
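First compound was added to culture medium, then infected red cells at 0.1% parasitemia and 2% hematocrit (final). After incubation at 37 C under 5% CO2, luciferase detection reagent was dispensed and light output recorded.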
Pf growth 96h – P. falciparum growth inhibition at 96 hour, primary screen for plastid delayed-death inhibitors | P. falciparum luciferase reporter growth, 96 h | Potency, µM (titrated, usually from 28.7 µM), hits mostly inhibitors | 6.9% of 320,000 active | AID 504834
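Cell-based qHTS: luciferase-tagged P. falciparum in erythrocytes (2% hematocrit, 0.05% parasitemia final) incubated with compounds for 96 hours, 37 C, 5% CO2; luciferase detection reagent then added and luminescence measured.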
Shiga inhibitor – inhibitors of Shiga toxin in Vero cells; AID 2315; 9.2% of 290,000 active; inhibition, % at 38.7 µM; Vero cells, Shiga toxin protein synthesis inhibition reporter; in the data active = inhibition mostly above about 28%, no sharp cut-off; inactive = mostly below about 43%
A number is an active result; n = inactive; u = inconclusive; x = not tested or not shown; [ ] = remark or other dose. Rows were chosen to be rich in hits. Some 22% of all compounds tested hit in one or more screens of this group. Unless noted, calls come from the whole dose curve; as a rule, active = well fitted inhibition curve with a large enough effect; inconclusive = small, poorly fitted or top-dose-only effect, or another doubt; inactive = no such curve, though single readings can be large or run the other way.

SMILES | CHX counter | LmPK inhibitor | Pf growth 48h | Pf growth 96h | Shiga inhibitor
CCC1(C(=O)c2ccccc2)C(c2ccc([N+](=O)[O-])cc2)C1(C(=O)OC)C(=O)OC (configuration not stated) | n | n | 13.1µM | n | n
c1ccc(COC(CN2CCCCCC2)CN2CCCCCC2)cc1 | n | n | u | n | n
CCCCCC(=O)c1ccc(O)cc1O | 32.1 | n | n | n | 49.4
Cc1ccc2c(c1)N(CC(=O)N1CCCCC1C)C(=O)CO2 (configuration not stated) | n | n | n | n | n
CC(C)C(O)(C#CCN1CCCCCC1)c1ccccc1 (configuration not stated) | 14 | n | u | n | n
CCOC(=O)c1c(NC(=O)CN2CCCc3ccccc32)sc(C(C)=O)c1C | n | n | n | n | n
O=C(Nc1cccc(-c2cn3c(n2)SCC3)c1)c1ccc2ccccc2n1 | 45.3 | n | n | n | 132.9
CCc1nc2ccccc2c(C(=O)OCC(=O)Nc2ccc(S(=O)(=O)N3CCOCC3)cc2)c1C | n | n | 9.3µM | n | n
CC(=O)Nc1ccc(S(=O)(=O)N2CCN=C2c2ccccc2)cc1 | n | n | n | 15µM | n
O=C1C(C=NCCCN2CCOCC2)=C(O)c2ccccc21 | 27 | n | n | u | 59
COc1ccc(C(=O)Nc2ccccc2C(=O)NC(Cc2c[nH]c3ccccc23)C(=O)O)cc1 (configuration not stated) | n | n | u | n | n
Cc1cc(C)c(NC(=O)COC(=O)CCc2ccc(S(=O)(=O)N3CCCCC3)cc2)c(C)c1 | n | n | n | n | n
O=[N+]([O-])c1ccccc1OCCCN1CCOCC1 | 9.3 | n | n | n | n
CCOC(=O)c1[nH]c2ccccc2c1NC(=O)c1ccc(S(=O)(=O)N2CCOCC2)cc1 | n | n | u | 15µM | n
COc1ccc(C(=O)NCCc2cc3ccc(C)c(C)c3[nH]c2=O)cc1OC | n | n[11.5 µM] | n | u | n
COc1ccc(CCNC(=O)CSc2nnc3ccc(-c4cccnc4)nn23)cc1OC | n | n | n | u | n
O=[N+]([O-])c1ccc(-c2nc(-c3ccncc3)no2)cc1 | 18.3 | n | n | n | 37.3
O=C(CN(c1cccc([N+](=O)[O-])c1)S(=O)(=O)c1ccccc1)N1CCCCC1 | n | n | n | n | n
COCCNC(=O)c1c(N)n(-c2ccccc2)c2nc3ccccc3nc12 | n | n | u | u | n
NC(=O)[C@H](Cc1cc2ccccc2s1)NC(=O)[C@@H]1CC2(CC(c3cccc(NC(=O)[C@@H]4CCC(=O)N4)c3)=NO2)CN1C(=O)/C=C/c1c(F)cccc1Cl (some centres not stated) | n | n | 4.1µM | 2.9µM | n
CCOC(=O)c1cnn(-c2ccccn2)c1N | 63 | n | n | u | 99
Cc1c(C)c2c(OCC(=O)N3CCC(C(=O)O)CC3)cc3c(c2oc1=O)CCC(C)(C)O3 | n | n | u | 5.2µM | n
CCCOC1OC(=O)c2c1ccc(OC)c2OC (configuration not stated) | n | n | n | 5.2µM | n
CCOc1cc(/C=N/NC(=O)c2c(-c3ccccc3)noc2C)ccc1O | n | n | n | u | n
C=CCn1c(=O)c2c(nc(Br)n2Cc2ccccc2Cl)n(C)c1=O | n | n | u | 11.7µM | n
SMILES | CHX counter | LmPK inhibitor | Pf growth 48h | Pf growth 96h | Shiga inhibitor
COc1ccc(C(=O)Nc2ccc(S(=O)(=O)N3CCCCC3C)cc2)c(OC)c1OC (configuration not stated) | n | n | u | n | n
COc1ccccc1CC(=O)N1CCN(c2ccccc2)CC1 | n | n | n | u | n
COc1ccc2c(c1)C(C)CC(C)(C)N2C(=O)CSc1nc2ccccc2s1 (configuration not stated) | n | n | u | 10µM | n
Cc1ccc(C)c(OCCC(=O)OCC(=O)Nc2ccc(Cl)cn2)c1 | x | x | u | n | x
Cc1cc(-c2nn(-c3ccccc3F)cc2CN2CCCC(O)C2)c(C)s1 (configuration not stated) | n | n | u | u | n
Cc1ccc(C(=O)CCC(=O)OCC(=O)NNC(=O)c2ccccc2Cl)cc1 | x | x | n | n | x
Cc1cc(NS(=O)(=O)c2ccc(NC(=O)Nc3ccc4c(c3)OCO4)cc2)no1 | n | n | n | n | 34.9
Cc1coc2c(C)c3oc(=O)c(CCC(=O)NCCCn4ccnc4)c(C)c3cc12 | n | n | 10µM | u | n
Cc1noc(C)c1C(=O)OCC(=O)c1cc(C)n(Cc2ccccc2Cl)c1C | 45 | n | n | x | 63
CCOC(=O)N1CCN(C(=O)COC(=O)c2oc3ccc(OC)cc3c2C)CC1 | 16.2 | n | n | n | 32.1
COc1ccc(NC(=O)c2ccccc2OCc2ccc(F)cc2)c(OC)c1 | n | n | u | u | n
CCCCNC(=O)/C(C#N)=c1\s/c(=C\c2ccccc2OC(F)F)c(=O)n1CCCOC | n | n | n | n | n
CSc1nc(C)c(C(=O)C[n+]2ccc(C)cc2)cc1C#N | n | n | u | u | n
[O-]c1ccccc1-[n+]1c(-c2ccccc2)cc(-c2ccccc2)cc1-c1ccccc1 | x | x | 1.3µM | 0.33µM | x
COc1ccc(CSc2nncn2N)cc1[N+](=O)[O-] | n | n | n | 7.4µM | n
Cc1ccc(S(=O)(=O)NC(=O)c2cc(C)n(-c3ccccc3)c2C)cc1 | n | n | n | n | n
Cc1cccc(N(Cc2ccccc2)C(=O)c2cc(S(=O)(=O)N3CCOCC3)ccc2Cl)c1 | x | x | 11.7µM | u | x
Cc1cc(Cl)ccc1OCc1n[nH]c(=S)n1C1CCCCC1 | n | 13µM | n | u | n
COC(=O)c1cncc(C)c1 | n | n | n | n | n
COCCN1CCN(C(=O)C2CCC(=O)N(Cc3cccc(C(F)(F)F)c3)C2)CC1 (configuration not stated) | n | n | n | n | n
COc1ccc(CN2CCC(Oc3cc(C(=O)NC4CC4)ccc3OC)CC2)c(O)c1 | n | n | 2.3µM | n | n
COc1ccc2oc(C(=O)Nc3nc(C)cs3)c(C)c2c1 | x | x | n | n | x
S=c1[nH]c2ccccc2o1 | 13 | n | n | n | 83
COC(=O)c1cc2c(-c3ccccc3)cc3ccccn3c-2c1C(=O)OC | n | n | x | 3.7µM | n
Cc1ccc(NC(=O)N(C2CCCCC2)C(C)c2cccnc2)cc1C (configuration not stated) | n | n | x | n | n
SMILES | CHX counter | LmPK inhibitor | Pf growth 48h | Pf growth 96h | Shiga inhibitor
Cc1csc(NC(=O)c2nc3nccc(C)n3n2)n1 | 18.3 | n | n | x | 71.9
[O-][n+]1cccc(CO)c1 | x | x | n | n | x
Cc1nc2c(-c3ccccc3)c(C)nn2c(C)c1CCC(=O)NC(C)CCc1ccco1 (configuration not stated) | n | n | x | 10µM | n
O=C(Nc1ccc(S(=O)(=O)N2CCOCC2)cc1)c1ccc2c(c1)OCO2 | n | n | n | n | n
Cc1cc(C)c(S(=O)(=O)N2CCN(c3ccccc3)CC2)c(C)c1 | n | n | n | n | n
CCOc1ccccc1NC(=O)NC(C)c1ccncc1 (configuration not stated) | n | n | n | n | n
S=C(Nc1cccc(Cl)c1)Nc1ccccc1Oc1ccccc1 | n | n | n | 11.7µM | n
N/C(=N\OC(=O)CCC1CCCC1)c1ccccc1 | 20 | u | n | n[1.15 µM] | n
